Measured values reported in PubChem BioAssay (Tox21).
“And” between values parts separate entries of the source, which are not always exact repeats. Identical values can stand only once. Records with an inconclusive call do not appear. A call without a number means that no potency is given here. The source made the active and inactive calls. The call rests on the fitted dose curve; in most records, active means well fitted curve in the direction sought with a large enough effect in the repeat runs; inconclusive means weak or mixed curves; inactive means no such curve, though single readings can be large; an effect the other way counts as inactive or inconclusive.

Tested on: not listed separately
Assay: qHTS assay to identify small molecule antagonists of the estrogen related receptor (ERR) signaling pathway from Tox21 library - cell viability counter screen (AID 1224834); further: nearly all actives have a fitted effect of over 30% in size; further: potency means the concentration at half of the fitted maximal effect
Settings: ERR reporter cells viability, CellTiter-Fluor, 17.5 h; series mostly up to 92.4 µM
How it was run: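 ERR cells, 2,000/well; 6 h settle at 37 C/5% CO2; pin-tool compound transfer in DMSO; 17.5 h at 37 C; CellTiter-Fluor, 30 min; fluorescence intensity.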

SMILES | Potency
CCC[N+]1(C)CCCC1 | inactive
CN(C)[C@@H]1C(=O)C(C(N)=O)=C(O)[C@@]2(O)C(=O)C3=C(O)c4c(O)cccc4[C@@](C)(O)[C@H]3[C@H](O)[C@@H]12 | inactive
CC(=O)O | inactive
CC(Cl)(Cl)C(=O)O | inactive
CCCC[n+]1cccc(C)c1 | inactive
Nc1ccccc1 | inactive
C=CCOC(Cn1ccnc1)c1ccc(Cl)cc1Cl (stereo unspecified) | 30.7 µM (active) and 48.6 µM (active) and 29.8 µM (active)
O=C(O)COc1ccc(Cl)cc1Cl | inactive
CCCCCC[n+]1ccccc1 | inactive
CCC[N+]1(C)CCCCC1 | inactive

Target: Luciferin 4-monooxygenase (Photinus pyralis) (UniProt P08659)
Sequence (P08659 whole entry, looked up): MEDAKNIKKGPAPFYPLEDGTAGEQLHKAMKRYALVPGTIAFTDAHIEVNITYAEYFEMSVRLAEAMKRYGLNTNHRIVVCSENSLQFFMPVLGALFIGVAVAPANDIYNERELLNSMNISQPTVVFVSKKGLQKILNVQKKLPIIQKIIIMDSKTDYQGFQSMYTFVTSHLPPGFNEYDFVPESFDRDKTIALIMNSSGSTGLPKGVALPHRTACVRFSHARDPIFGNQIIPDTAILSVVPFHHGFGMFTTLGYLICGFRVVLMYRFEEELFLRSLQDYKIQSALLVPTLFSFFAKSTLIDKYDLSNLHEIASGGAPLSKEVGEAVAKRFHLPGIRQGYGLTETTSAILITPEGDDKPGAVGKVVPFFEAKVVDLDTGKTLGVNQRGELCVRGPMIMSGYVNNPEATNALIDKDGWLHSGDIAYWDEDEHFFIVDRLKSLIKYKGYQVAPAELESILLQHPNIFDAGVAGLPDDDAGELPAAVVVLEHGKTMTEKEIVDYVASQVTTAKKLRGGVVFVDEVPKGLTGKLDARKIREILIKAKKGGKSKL
Assay: qHTS assay to identify small molecule inhibitors of firefly luciferase (AID 1224835); further: nearly all actives have a fitted effect of over 25% in size
Settings: purified P. pyralis luciferase, luminescence inhibition; series mostly up to 115 µM
How it was run: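 Inhibition of purified Photinus luciferase is measured by luminescence. Substrate levels (D-luciferin, ATP) sit at their KM values. Each compound is tested in a concentration series.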

SMILES | Potency
CCC[N+]1(C)CCCC1 | inactive
Oc1ccccc1-c1ccccc1 | inactive
O=c1[nH]c(=O)n(Cl)c(=O)n1Cl | inactive
CN(C)[C@@H]1C(=O)C(C(N)=O)=C(O)[C@@]2(O)C(=O)C3=C(O)c4c(O)cccc4[C@@](C)(O)[C@H]3[C@H](O)[C@@H]12 | inactive
CCCCCCCCCCCCCC[P+](CCCCCC)(CCCCCC)CCCCCC | inactive
CCCC[N+]1(C)CCCCC1 | inactive
C[N+](C)(C)Cc1ccccc1 | inactive
CCCCCCCCCCCCn1cc[n+](C)c1 | inactive
CC(Cl)(Cl)C(=O)O | inactive
COP(=O)(OC)OC=C(Cl)Cl | inactive
CCCC[n+]1ccccc1C | inactive
CCCC[N+]1(C)CCCC1 | inactive
O=C(O)CC(O)(CC(=O)O)C(=O)O | inactive
CCCC[n+]1cccc(C)c1 | inactive
CC[N+]1(C)CCCC1 | inactive
C=CCOC(Cn1ccnc1)c1ccc(Cl)cc1Cl (stereo unspecified) | inactive
